The whole screen tested about 340,000 compounds, of which about 3,400 (1%) were called active.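 The calls were made as follows: active = inhibition above the mean over all tested compounds plus 3 SD (cut at about 4.2% in these data); inactive = the rest.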 The entries come from a sample that favours actives as a whole.
What follows are compounds tested against Nuclear receptor subfamily 0 group B member 1 (Homo sapiens) (UniProt P51843) (assay: DAX1 (NR0B1) inhibitors, primary screen, cell-based, HEK293, Gal4-DAX1, luciferase luminescence (AID 504766;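 also: 0% = DAX1-transfected cells with DMSO and 100% = empty-vector control cells with DMSO; inhibition shows as a rise in luminescence from relieved DAX1 repression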)). Conditions: HEK293 Gal4-DAX1 luciferase reporter, at 6.75 µM, stronger effect = higher value.
Nuclear receptor subfamily 0 group B member 1 (Homo sapiens), sequence (P51843 207-470 limits assumed): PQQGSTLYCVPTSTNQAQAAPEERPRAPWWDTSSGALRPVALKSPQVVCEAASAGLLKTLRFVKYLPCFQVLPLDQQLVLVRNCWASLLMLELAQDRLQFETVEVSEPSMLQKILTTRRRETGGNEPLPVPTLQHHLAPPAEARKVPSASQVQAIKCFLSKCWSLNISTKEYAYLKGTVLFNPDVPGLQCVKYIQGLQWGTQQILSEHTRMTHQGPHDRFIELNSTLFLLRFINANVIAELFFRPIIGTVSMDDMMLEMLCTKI
`COC(=O)C(C)NC(=O)COc1ccc2ccccc2c1` (stereo not given) was tested, and the inhibition was 4.35% (active). With `O=C(NCCN1CCOCC1)C1CCN(S(=O)(=O)c2ccccc2)CC1` the inhibition was 4.19% (inactive). For `CC1CCN(c2ccc3c(c2)S(=O)(=O)c2cc(C(=O)O)ccc2C3=O)CC1`, the inhibition was -0.21% (inactive). For `CN1CCN(c2nc(Nc3ccc(O)cc3)nc3ccccc23)CC1`, the inhibition was 0.71% (inactive). For `COc1ccc(-c2nnc(SC(C)C(=O)NC3CC3)o2)cc1` (stereo not given), the inhibition was 1.85% (inactive). In the case of `CNS(=O)(=O)c1ccc2c(c1)[nH]c(=S)n2C`, the inhibition was 0.47% (inactive). `CCCCCCN1C[C@@H](O)[C@H](n2cc(COC(=O)c3ccccc3)nn2)C[C@@H]1c1ccc(Cl)cc1` was tested, and the inhibition was 0.09% (inactive). In the case of `CCCOC(=O)Cc1c(O)c2ccccc2[nH]c1=O`, the inhibition was -0.26% (inactive). With `C/C(COc1ccccc1)=N\NC(=O)c1nnn(-c2nonc2N)c1-c1ccc(C)cc1` the inhibition was 1.15% (inactive). In the case of `Cc1nn(C)c(C(=O)NNC(=S)NC2CCCCC2)c1Cl`, the inhibition was -0.26% (inactive). In the case of `Cc1nc2ccccc2nc1CC(O)(c1ccccc1)c1ccccc1`, the inhibition was 1.49% (inactive). In the case of `O=C(NCCCn1ccnc1)c1cc(Br)c(Br)s1`, the inhibition was 2.56% (inactive). `CCc1cc(-c2nnn(CCC3COCCO3)c2CC)ccc1-c1cn(Cc2ccc3ccccc3c2)nn1` (stereo not given) was tested, and the inhibition was -3.79% (inactive). In the case of `CCN1C(=O)[C@H]2[C@@H](c3ccccc3)N[C@]3(CCCN(Cc4ccc(C)cc4)C3=O)[C@H]2C1=O`, the inhibition was 0.28% (inactive). `O=C(NN=Cc1ccc([N+](=O)[O-])cc1)C1CC1` was tested, and the inhibition was 0.79% (inactive). In the case of `CCn1c(SCC(=O)NC2CC2)nnc1-c1ccccc1OC`, the inhibition was 1.22% (inactive). `CCCN(C(=O)CSc1nnnn1C)c1c(N)n(Cc2ccccc2)c(=O)[nH]c1=O` was tested, and the inhibition was 5.42% (active). In the case of `CCN1CCCC1CNC(=O)c1ccc2c(c1)NC(=O)/C(=C\c1ccccc1F)S2` (stereo not given), the inhibition was 1.21% (inactive). `N#CCCC(C#N)(c1cccnc1)N1CCOCC1` (stereo not given) was tested, and the inhibition was -0.32% (inactive). With `Cc1ccc(S(=O)(=O)Nc2nc3ccccc3s2)cc1[N+](=O)[O-]` the inhibition was 5.09% (active). In the case of `O=S(=O)(NC1CCCC1)c1ccc(-n2cnnn2)cc1`, the inhibition was 0.06% (inactive). `Cc1cccc(S(=O)(=O)N(C)C[C@H]2OCc3cnnn3CCCC(=O)N([C@@H](C)CO)C[C@H]2C)c1` was tested, and the inhibition was 2.68% (inactive). `CCOC(=O)CSc1nccc(N(C)C)c1C#N` was tested, and the inhibition was 0.68% (inactive). With `Cc1nnc(SCC(=O)NC(=O)NC2CCCC2)n1N` the inhibition was -0.17% (inactive). `CC1(C)CC(=O)C/C(=N\NC(=O)c2cccs2)C1` was tested, and the inhibition was -0.39% (inactive). In the case of `CC(C)CC1C(=O)N(Cc2cn(CC3CCCCC3)nn2)CCS(=O)(=O)N1Cc1ccc(-c2ccc(Cl)cc2)cc1` (stereo not given), the inhibition was 0.42% (inactive). In the case of `Cc1nnc(SCc2nc3ccccc3nc2C)s1`, the inhibition was 0.55% (inactive). With `Cc1cccc(Oc2c([N+](=O)[O-])c(=O)n(C)c3ccccc23)c1` the inhibition was 5.15% (active). In the case of `O=C(CN1CCN(C(=O)c2ccco2)CC1)Nc1ccc(Cl)c(C(F)(F)F)c1`, the inhibition was -0.99% (inactive). For `N#Cc1c(NC(=O)C2CC(Cl)=CCC2C(=O)O)sc2c1CCCCC2` (stereo not given), the inhibition was -0.39% (inactive). With `COc1ccc(NC(=O)NCc2ccc3c(c2)OCO3)c(OC)c1` the inhibition was 0.03% (inactive). For `c1cc(-n2cnnn2)ccc1NC1=NCCC1`, the inhibition was 5.97% (active). `Cc1ccc(OCc2nc3ccccc3n2C)cc1` was tested, and the inhibition was 4.76% (active). For `O=C(c1ccco1)N1CCN(Cc2cccc(C(F)(F)F)c2)CC1`, the inhibition was 4.58% (active). With `CC1(C)CC(=O)C(CC(=O)N2CCC(Cc3ccccc3)CC2)C(=O)C1` the inhibition was 3.82% (inactive). In the case of `COc1cccc(OC)c1C(=O)Nc1ccc2c(c1)n(C)c(=O)n2C`, the inhibition was 1.46% (inactive). For `Cc1ccc(NC(=O)N2CCC(O)(c3cccnc3)CC2)cc1`, the inhibition was 4.28% (active). For `CCn1c(COc2ccccc2)nnc1SCC(=O)Nc1ccc2c(c1)OCCO2`, the inhibition was -0.24% (inactive). With `CCOC(=O)c1cn[nH]c1NC(=S)Nc1ccccc1` the inhibition was 6.19% (active). In the case of `Cc1ccc(NC(=O)/C(=C\c2ccccc2)NC(=O)c2ccco2)cc1`, the inhibition was 0.33% (inactive). `Cc1noc(C)c1NC(=O)N(C)C[C@@H]1Oc2cc(Br)ccc2S(=O)(=O)N([C@@H](C)CO)C[C@H]1C` was tested, and the inhibition was 0.32% (inactive). In the case of `CC1(C)C2CCC1(C)C(OC(=O)c1ccc(O)cc1)C2` (stereo not given), the inhibition was 4.45% (active). For `Cc1ccc(S(=O)(=O)N2C[C@]3(O)C[C@@H]4C(=O)N(c5ccccc5)C(=O)[C@@H]4C[C@]3(OC(=O)NC3CC3)C2)cc1`, the inhibition was -1.25% (inactive). With `COc1cc2[nH]c(=S)n(Cc3ccc(F)cc3)c(=O)c2cc1OC` the inhibition was -0.72% (inactive). In the case of `COc1ccc(N(C(=O)CNC(=O)c2ccco2)C(C(=O)NCC2CCCO2)c2ccccc2)cc1Cl` (stereo not given), the inhibition was 0.19% (inactive). With `COc1cc(C)c(CN2CCN(C(=O)CCC(=O)c3ccc(C)s3)CC2)cc1OC` the inhibition was 0.95% (inactive). With `CC(=NNC(N)=O)C1CC2CCC1CC2` (stereo not given) the inhibition was 0.34% (inactive). For `O=C(Nc1cccn(Cc2ccccc2Cl)c1=O)NC1CCCCC1`, the inhibition was -1.6% (inactive). `O=C(NCCCn1ccnc1)c1ccccc1F` was tested, and the inhibition was 1.27% (inactive). `Cc1ccc2cccc([N+](=O)[O-])c2n1` was tested, and the inhibition was 0.58% (inactive). In the case of `COc1ccc(-n2nc(C(=O)NCC(=O)N3CCC(C(N)=O)CC3)c3ccccc3c2=O)cc1OC`, the inhibition was 5.14% (active). In the case of `COc1ccccc1NC(=S)N1CCN(c2ccc(F)cc2)CC1`, the inhibition was 0.5% (inactive). In the case of `O=C(CC(c1ccccc1)c1ccccc1)NCC(O)c1ccc([N+](=O)[O-])cc1` (stereo not given), the inhibition was 0.2% (inactive). For `O=C(COC(=O)c1ccc(O)cc1O)c1ccc2c(c1)OCCO2`, the inhibition was -0.46% (inactive). `Cc1cc(-c2nc(C)c(-c3nnc(SCC(=O)Nc4ccccc4)n3C)s2)no1` was tested, and the inhibition was -0.43% (inactive). With `Cc1ccc(C(=O)OCC(=O)NC2CCCCCCC2)cc1C` the inhibition was 1.83% (inactive). In the case of `Cc1cccc(OCC(=O)Nc2ccccc2F)c1`, the inhibition was 5.58% (active). For `CN(C)/C=C(/C(=O)c1ccc(Cl)cc1)S(=O)(=O)c1ccccc1`, the inhibition was -0.69% (inactive). In the case of `C[C@H](CO)N1C[C@H](C)[C@H](CN(C)C(=O)Nc2ccc3c(c2)OCO3)Oc2ncc(Br)cc2C1=O`, the inhibition was 2.47% (inactive). With `CCOC(=O)N1CCN(Cc2nc(Cc3cccc(C(F)(F)F)c3)no2)CC1` the inhibition was 4.88% (active).

From PubChem BioAssay AID504766 (The Scripps Research Institute Molecular Screening Center, 2011)
